Shiga toxin inh = blocks Shiga toxin action in Vero cells; Vero cells, Shiga toxin protein synthesis inhibition reporter; inhibition, % at 38.7 µM; actives 9.2% (n = 290,000); in the data active = inhibition mostly above about 28%, no sharp cut-off; inactive = mostly below about 43%
Pf growth 96h = P. falciparum growth inhibition at 96 hour, primary screen for plastid delayed-death inhibitors; Potency, µM (highest dose often 28.7 µM), actives largely listed as inhibitors; actives 6.9% (n = 320,000); P. falciparum luciferase reporter growth, 96 h
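Two-generation exposure (96 h) targets delayed-death phenotype. Reporter parasites carrying integrated firefly luciferase, in red cells at 2% hematocrit and 0.05% parasitemia final, kept at 37 C, 5% CO2; luminescence loss indicates inhibition.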
Cycloheximide cs = counter-screen for Shiga toxin inhibitors: cycloheximide protein synthesis inhibition. actives 12% (n = 300,000). AID 2314. max response, %. cell reporter, cycloheximide protein synthesis inhibition counterscreen; in the data active = max response mostly above about 13%, no sharp cut-off; inactive = mostly below about 14%; note: read at 38.3 µM for the half of the compounds with a filed dose
Pf growth 48h = inhibits P. falciparum growth in the first generation, 48 h | P. falciparum luciferase growth in erythrocytes, 48 h | Potency, µM (titrated, usually from 28.7 µM), actives largely listed as inhibitors | actives 5.9% (n = 310,000) | AID 504832
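Parasite viability was followed by luminescence of a genomically integrated firefly luciferase. Cultures held 0.1% parasitemia at 2% hematocrit (final), incubated under 5% CO2 at 37 C.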
AMA1 RON2 block = disrupts binding of P. falciparum AMA1 to RON2 | AID 720542 | actives 0.2% (n = 360,000) | Potency, µM (titrated, usually from 58.2 µM), most hits filed as inhibitors | AlphaScreen AMA1-biotinylated RON2 peptide binding; note: nearly all actives have a fitted effect of over 45% in size
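AMA1 (3D7) with his tag at 25 nM final met compounds first, then biotinylated RON2 peptide at 25 nM; detection used donor plus acceptor beads, 10 µg/mL apiece, read by AlphaScreen after 30 min at room temperature.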
SARS PLpro yeast = blocks SARS-CoV papain-like protease in a yeast assay. Potency, µM (top dose mostly 32.9 µM), hits mostly activators. actives 0.19% (n = 330,000). S. cerevisiae expressing SARS-CoV PLpro, growth rescue. AID 485353; calls by dose curve; note: nearly all actives have a fitted effect of over 55% in size
Numbers stand for hits; - = inactive; ? = inconclusive; . = no result shown; + = active, no number; [ ] = remark or other dose. Most compounds without a hit are left out; they make up all but 19% or so of the library. Unless noted, calls come from the whole dose curve; as a rule, active = well fitted curve in the direction sought with a large enough effect; inconclusive = small, poorly fitted or top-dose-only effect, or another doubt; inactive = no such curve, though single readings can be large; an effect the other way counts as inactive or inconclusive.

SMILES | Shiga toxin inh | Pf growth 96h | Cycloheximide cs | Pf growth 48h | AMA1 RON2 block | SARS PLpro yeast
COc1ccccc1CC(=O)NCc1nn(-c2ccccc2)nc1C | - | - | - | - | - | -
CCOC(=O)[C@@H]1[C@H]2COc3cc(OC)ccc3[C@@H]2N2C(=O)N(c3ccc(Cl)cc3)C(=O)[C@@]12C | 29 | ? | 16 | ? | - | .
COc1ccc(C2Nc3ccccc3C(=O)N2Cc2ccco2)cc1COc1ccc(F)cc1 (stereo not drawn) | 40 | 6.6µM | 60 | 2.1µM | - | -
CCCC[C@]12Cc3ccccc3C(O1)c1c(c3ccccc3oc1=O)O2 | - | ? | - | -[5.75 µM] | . | -[6.58 µM]
CSCCC1NC2(C(=O)Nc3c(Cl)cccc32)[C@@H]2C(=O)N(C3CCCC3)C(=O)[C@H]12 (stereo partly drawn) | - | 10.4µM | - | ? | - | -
Cc1ccc(C(=O)NCC(=O)OCC(=O)c2ccc(Br)s2)cc1 | . | - | . | - | - | -
CCCCCN(C(=O)CCC(=O)OCC(=O)N(C)c1ccccc1)c1c(N)n(CCCC)c(=O)[nH]c1=O | . | - | . | - | - | -
CCOc1ccc(OCc2ccc(C(=O)N/N=C(\C)c3ccccn3)cc2)cc1 | - | 0.37µM | 40.5 | 0.37µM | - | -
COc1cc(OC)cc(C(=O)N[C@H](C(=O)OCC(=O)Nc2ccc(F)c(F)c2F)C(C)C)c1 | - | - | - | - | - | -
COc1ccc(NC(=O)CN2CCCC2)cc1 | . | - | - | - | - | -
COC(=O)c1cc(C(=O)c2cccc(Cl)c2Cl)cn1C | - | - | - | - | - | -
c1ccc(Nc2ncnc3c2oc2ccccc23)cc1 | 121.3 | - | 66.4 | - | - | .
N#CCC(CNc1ncc(C(F)(F)F)cc1Cl)OC(=O)c1ccc(Cl)cc1Cl (stereo not drawn) | - | 2.3µM | - | 2.9µM | - | -
Fc1ccc(N2N=C(c3cccs3)CC2c2ccccc2)cc1 (stereo not drawn) | - | - | - | 13.1µM | - | -
O=C(CNc1ccccc1)N/N=C/c1ccc2c(c1)OCO2 | 28.9 | - | 20.1 | - | - | -
CCOC(=O)NCCc1c(C)nc2c(c(C)nn2C(C)(C)C)c1C | - | 0.17µM | - | . | - | -
O=c1c2ccccc2ncn1C1CCCCC1 | - | - | - | - | - | .
COc1ccccc1NC(=O)Cn1c(CN2CCCCC2)nc2ccccc2c1=O | - | - | - | - | - | -
CCN(CC)CCCNC(=S)N(CCO)Cc1cc2cc3c(cc2[nH]c1=O)OCCO3 | - | ? | - | - | - | -
Brc1ccc(-c2noc(COc3ccc4ccccc4c3)n2)o1 | - | ? | - | . | - | -
Clc1cccc(Oc2ncc(CN3CCOCC3)s2)c1 | - | - | 20.1 | - | - | -
Cc1nn2c(N)c(C#N)cnc2c1-c1ccc(Cl)cc1 | - | - | - | . | - | -
CCOC(=O)N1CCN(C(=O)COc2ccc3ccccc3c2Br)CC1 | - | 13µM | - | - | - | -
Cc1ccccc1-c1cccc([C@@H]2C[C@H]3[C@H](CON3C)CN2Cc2ccccc2)c1 | . | . | . | . | - | .
COc1cccc(CN(CCC(C)C)S(=O)(=O)c2cc(Br)ccc2Br)c1 | . | . | . | . | - | .
SMILES | Shiga toxin inh | Pf growth 96h | Cycloheximide cs | Pf growth 48h | AMA1 RON2 block | SARS PLpro yeast
CCN(CC)CCCNC(=O)c1ccc(CS(=O)(=O)c2ccccc2OC)o1 | - | ? | - | - | - | -
O=C(c1ccco1)n1c(=S)nc2ccccn21 | 115 | - | 68 | - | - | -
CC(C)(C)c1ccc(SCCc2ccccn2)cc1 | 89 | - | 40 | - | - | -
O=C(Nc1ccccc1)Nc1ccc(Br)cc1F | 110.2 | 0.37µM | 30.5 | - | - | -
CC(/C=N/Nc1nc2ccccc2[nH]1)=C\c1ccccc1 | - | ? | 23 | ? | - | -
O=C(N/N=C/c1ccc([N+](=O)[O-])o1)c1ccc(NS(=O)(=O)c2cccs2)cc1 | - | 0.928µM | - | 3.7µM | - | -
O=C(CSCc1nc2ccccc2[nH]1)Nc1ccccc1 | - | ? | - | - | - | -
CC1OC(Oc2ccc3ccc(=O)oc3c2-c2c(O)ccc3cc(Oc4ccc5ccc(=O)oc5c4)c(=O)oc23)C(O)C(O)C1O (stereo not drawn) | - | ? | - | - | - | -
C[C@H](NC(=O)Nc1ccc2c(c1)OCCO2)C(=O)O | - | - | - | - | - | ?
COc1ccc2c(c1OC)C(=O)OC2C1c2c(cc3c(c2OC)OCO3)CCN1C (stereo not drawn) | - | 13.1µM | - | ? | - | -
Cc1nn(CC(=O)NCc2ccccc2)c(=O)c2cccn12 | - | - | - | - | - | -
CCC(C)c1ccc(NC(=O)NCc2cccnc2)cc1 (stereo not drawn) | - | - | 26.2 | - | - | -
COc1ccc(Nc2nc(N3CCN(S(C)(=O)=O)CC3)nc3ccccc23)c(OC)c1 | - | - | - | ? | - | -
C/C(=N/NC(=O)c1ccc(Br)o1)c1cccc(NC(=O)c2ccc(C)o2)c1 | 136 | ? | 28 | - | - | -
C=CCSC1=C(C#N)C(c2ccccc2Cl)CC(=O)N1 (stereo not drawn) | - | 3.3µM | - | - | - | -
Cc1c(C(C)NC(=O)c2ccc3nc(Cc4ccccc4F)oc3c2)cnn1C (stereo not drawn) | 36 | ? | 34 | - | - | -
Cc1cc(NC2CCCCC2)nc(-c2ccccc2O)n1 | - | - | 14.7 | ? | - | -
CC12COC3(C(N)=O)CC1CCC32C (stereo not drawn) | - | - | - | - | - | -
COc1c(C)cc(C(O)c2ncc(-c3ccc4ccccc4c3)[nH]2)cc1C (stereo not drawn) | . | . | . | . | - | .
COc1ccccc1C(=O)OCC(=O)c1cccc([N+](=O)[O-])c1 | - | - | 27.5 | - | - | -
O=C(O)CCC(=O)Nc1cc(C(F)(F)F)cc(C(F)(F)F)c1 | - | - | - | ? | - | -
O=C(N1CCOCC1)N1CCN(S(=O)(=O)N2CCOCC2)CC1 | - | . | - | - | - | -
CCOc1ccccc1C(=O)NCC(=O)NNC(=O)c1csc(N2CCOCC2)n1 | . | . | . | . | - | .
CN(Cc1cnn(C)c1)Cc1nc(COc2ccccc2)no1 | - | - | 14 | - | - | -
O=C1C=CC(O)(c2cc(=O)c3c(O)cc(O)cc3o2)C=C1 | 93 | 15µM | 45 | 9.3µM | - | -
COc1ccc(C(=O)Oc2ccc(F)cc2C(=O)/C=C/c2ccc(OC)c(OC)c2)cc1 | - | - | - | - | -[2.32 µM] | -
COc1ccc(C(CNC(=O)c2[nH]c(C)c(C(C)=O)c2C)N2CCOCC2)cc1 (stereo not drawn) | . | ? | . | ? | - | -
